PG9 binder = binds the HIV-1 gp120 antibody PG9; TR-FRET gp120-PG9 antibody binding; inhibition, % at 6.7 µM; 0.43% of 360,000 active; in the data active = inhibition above about 8.5%
GAA850 FXN act = increases GAA850 frataxin promoter reporter activity. HEK293 lucGAA850 FXN promoter luciferase reporter, 24 h; percent of 10 µM SAHA response. activation, % at 6 µM. 0.56% of 360,000 active. AID 540364;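 active = activation above the average of all compounds screened plus 3 SD, cutoff fixed separately per campaign, cut at about 7.5% in these data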;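 also: 0% = DMSO wells and 100% = 10 µM SAHA wells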
HSP90 refold inh = inhibitors of HSP90 luciferase refolding in rabbit reticulocyte lysate | luciferase refolding luminescence, 3 h | inhibition, % at 5.6 µM | 0.91% of 290,000 active;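 active = inhibition above the screen-wide mean plus 3 SD, computed separately per campaign, cut at about 16% in these data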;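 also: 0% = DMSO wells and 100% = 60 µM geldanamycin wells; inhibitors lower the luminescence because luciferase stays unfolded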
SMARCA2 act = SMARCA2 function activation, primary screen; MG213 cells, MMTV-luciferase reporter, dexamethasone, overnight; activation, % at 9.1 µM; 1% of 370,000 active; AID 652017; in the data active = activation above about 7.8%;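 also: 0% = vehicle wells and 100% = reference activator wells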
AI-2 QS modul = Vibrio harveyi AI-2 quorum sensing modulation | Vibrio harveyi JMH597 AI-2 luminescence/OD600 ratio, 9 h; active compounds read low; strain lacks LuxN and CqsS sensors; 0 = neutral-control median | activity change, % at 7.5 µM | 0.4% of 300,000 active | AID 2094; in the data active = activity change below about -75%, passing the limit was not always enough;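 also: luminescence divided by OD600 gain over 9 h not by final OD600 alone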
HSF1 inhib = HSF1 inhibition. activity change, negative = inhibition, % at 7.5 µM (by protocol). 0.77% of 300,000 active. NIH3T3-HGL HSE-luciferase, MG132-induced, luminescence 8 h; active compounds read low;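 active = more than half of replicate wells show activity change below -50%, luminescence cut by over half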;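 also: luciferase reports HSF-1 transcriptional activity via heat shock element; 0% = median of DMSO wells and -100% = zero luminescence signal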
HSP90 confirm = confirmation of HSP90 inhibitors. 64% of 2,300 active. AID 1846. rabbit reticulocyte lysate, luciferase refolding luminescence, 3 h. inhibition, % at 5.9 µM. shares compounds with HSP90 refold inh; in the data active = inhibition above about 18%;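 also: 0% = vehicle wells and 100% = reference inhibitor wells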
FLuc counter = firefly luciferase inhibition, HSP90 counter-screen; purified native firefly luciferase, luminescence; inhibition, % at 5.9 µM; AID 1847; shares compounds with HSP90 refold inh; 48% of 2,300 active;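 active = inhibition above the mean inhibition of all tested sample wells plus 3 SD, cut at about 10% in these data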;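 also: 0% = DMSO with luciferase and 100% = wells lacking luciferase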
Target sequence (P08659 whole entry, looked up): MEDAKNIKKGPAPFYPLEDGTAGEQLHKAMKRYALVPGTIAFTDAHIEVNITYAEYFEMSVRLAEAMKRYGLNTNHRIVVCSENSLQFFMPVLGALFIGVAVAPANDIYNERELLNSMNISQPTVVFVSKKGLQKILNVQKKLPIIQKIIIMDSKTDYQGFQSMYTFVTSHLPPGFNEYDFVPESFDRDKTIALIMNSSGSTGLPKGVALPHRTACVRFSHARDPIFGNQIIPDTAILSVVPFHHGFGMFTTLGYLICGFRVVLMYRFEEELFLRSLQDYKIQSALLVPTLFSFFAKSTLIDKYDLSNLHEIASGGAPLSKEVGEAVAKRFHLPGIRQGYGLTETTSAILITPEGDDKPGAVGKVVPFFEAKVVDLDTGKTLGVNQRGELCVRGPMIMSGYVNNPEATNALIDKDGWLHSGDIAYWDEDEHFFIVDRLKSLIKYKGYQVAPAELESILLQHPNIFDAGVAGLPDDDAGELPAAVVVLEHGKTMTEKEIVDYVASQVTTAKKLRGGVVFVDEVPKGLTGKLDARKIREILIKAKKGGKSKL
Active calls of the source: *; x = not tested or not shown. Compounds with a hit are over-represented: about 3.4% of the library has one in this group of screens.

SMILES	PG9 binder	GAA850 FXN act	HSP90 refold inh	SMARCA2 act	AI-2 QS modul	HSF1 inhib	HSP90 confirm	FLuc counter
COc1cc(Br)c(/C=C/c2ccc3cccc(O)c3n2)cc1OC	-1	-2	1	-1	14	11	x	x
Cn1nc(C(F)(F)F)c2cc(NC(=O)OCc3ccc(C(C)(C)C)cc3)sc21	1	0	-5	-4	-3	-7	x	x
CCNC(=O)Nc1ccc2c(c1)C(=O)N(C)[C@H]1CC[C@@H](CC(=O)NCCN3CCCC3)O[C@@H]1CO2	x	x	x	1	x	x	x	x
O=C(Nc1nccs1)c1cc2c(s1)CCCCC2	1	-11	59*	-5	-6	-42	86*	81*
Cc1ccccc1C(=O)Nc1ccc2c(c1)OCCO2	0	2	43*	4	-3	8	45*	34*
COCCCNC(=O)C[C@H]1C[C@@]2(C(=O)OC)C(=C[C@H](C3CCCC3)O[C@@H]2C)N(Cc2ccco2)C1=O	x	x	x	-1	x	x	x	x
Cc1ccc(Cc2nc3ccccc3[nH]2)cc1	0	2	-3	3	-22	0	x	x
C(=C\c1nc2ccccc2[nH]1)/c1ccccc1	0	1	31*	-1	22	18	54*	48*
Cc1ccccc1C(=O)NC1CCCCN(Cc2cccc(F)c2)C1=O (stereo not drawn)	x	x	x	-1	x	x	x	x
c1ccc(Nc2ncnc3c2oc2ccccc23)cc1	0	3	1	2	15	23	x	x
C=CCNC(=O)C1CCN(c2cncnc2)CC1	x	x	x	-4	x	x	x	x
CCOc1c(Cl)cc(C(=O)Nc2cccc(C(=O)O)c2)cc1Cl	1	4	30*	4	60	18	47*	9.8*
CC(Oc1ccccc1)C(=O)Nc1ccc(S(=O)(=O)Nc2nccs2)cc1 (stereo not drawn)	1	2	41*	-2	44	-4	-11	-7
COc1ccc(OC2(C)CCN(Cc3ccc(-c4ccccc4)o3)C2)cc1 (stereo not drawn)	0	2	x	-2	x	x	x	x
COc1ccc(/C=C/C(=O)NC(=S)NNC(=O)c2cc(OC)c(OC)c(OC)c2)cc1	2	-1	26*	-5	25	-6	61*	27*
COc1ccc(-c2cc(C(=O)Nc3cccc(O)c3)no2)cc1	0	1	31*	0	5	12	70*	54*
Brc1ccc(-c2cn3c(n2)SCC3)cc1	1	6	-4	-2	13	26	x	x
Cc1ccc(NC(=O)c2cnn(-c3ccccc3)c2C)cc1C	-1	-1	44*	1	33	-8	64*	59*
NNC(=O)c1cccc(COc2ccccc2Br)c1	0	3	39*	2	19	-22	36*	9.8*
Cc1ccc2c(c1)C1CS(=O)(=O)N(Cc3ccccc3)C(=O)N1C2 (stereo not drawn)	x	x	x	-2	x	x	x	x
CCN(CC)c1ccc2cc(-c3nc4ccccc4[nH]3)c(=O)oc2c1	x	-6	35*	x	23	-33	68*	67*
Cc1oc(-c2ccc3c(c2)OCCO3)cc1C(=O)NC(Cc1ccccc1)C(=O)O (stereo not drawn)	1	0	39*	-2	10	6	65*	18*
CCn1c(Cc2cccs2)nnc1SCC(=O)Nc1ccc2c(c1)OCCO2	x	x	x	0	x	x	x	x
Cc1cccc(NC(=O)c2cc3ccccc3o2)c1	-2	3	6	0	8	45	x	x
CN(C)[C@H]1CCN(c2cccc3c2S(=O)(=O)N2CC[C@@H](C2)O3)C1	x	x	x	-2	x	x	x	x
SMILES	PG9 binder	GAA850 FXN act	HSP90 refold inh	SMARCA2 act	AI-2 QS modul	HSF1 inhib	HSP90 confirm	FLuc counter
NC(=O)Cc1ncc(C(F)(F)F)cc1Cl	1	0	25*	-2	14	-2	-1	-5
Cc1ccc(OCC(=O)NC(=S)Nc2ccccn2)c(Br)c1	3	-7	72*	-1	17	-63*	80*	79*
Cc1cccc(NC(=S)N2CCN(c3cc(C)ccc3C)CC2)c1	0	2	5	0	27	5	x	x
Cc1cc(/C=N/Nc2nc(N)ncc2[N+](=O)[O-])c(C)n1-c1cccc(C(F)(F)F)c1	x	x	34*	x	16	-2	29*	16*
CCOCC(=O)Nc1cc(C(=O)NCCc2ccccc2)ccc1Cl	-2	7	17*	2	-4	13	32*	-20
CC(C)(C)c1cc(NC(=O)c2cccs2)no1	0	2	21*	4	18	18	36*	13*
COc1ccccc1C(=O)Nc1nc2ccccc2s1	0	-12	91*	-8	23	-88*	96*	93*
CN(C(=O)CN1C(=O)S/C(=C\c2ccc(Cl)cc2)C1=O)C1CCS(=O)(=O)C1 (stereo not drawn)	1	-1	1	0	23	4	x	x
COC(=O)c1cc(NC(=O)NC2CCCCN(Cc3ccc(Cl)cc3)C2=O)cc(C(=O)OC)c1 (stereo not drawn)	x	x	x	5	x	x	x	x
Cc1ccc2nc(-c3ccc4c(c3)OCCO4)cn2c1	-3	-11	93*	-9	6	-6	94*	90*
O=C(CN1C(=O)c2cccnc2Oc2ccc(Cl)cc21)Nc1ccccc1F	-1	1	36*	5	8	8	-7	-18
Cc1ccc2c(c1)Cc1nc3ccccc3nc1-2	0	1	27*	7	26	7	71*	63*
COC(=O)[C@H](CC(C)C)N(CCc1cn(Cc2ccccc2)nn1)S(=O)(=O)c1ccc(F)cc1Br	x	x	x	-5	x	x	x	x
CCC(=O)Nc1cccc(-c2cc3ccccc3oc2=O)c1	1	3	19*	2	-2	-30	32*	19*
O=C(CN1CCCC1)Nc1ccc2c(c1)CCC2	-1	2	-1	4	11	0	x	x
CCc1nnc(NC(=O)CSc2nc3c(cc2C#N)CCCC3)s1	-1	2	25*	4	18	5	2	-4
Cc1ccc(C2NC(=O)c3n[nH]c(C)c32)cc1 (stereo not drawn)	0	x	x	-3	x	x	x	x
CC(C)(C)c1ccc(C(=O)NCCOc2ccccc2)cc1	-3	-7	49*	-1	-3	-68*	70*	65*
O=c1oc(Nc2ccc(F)cc2)nc2ccccc12	0	2	18*	2	1	12	9	-21
CC1(C)Oc2ccc(C(=O)NCCCN3CCCC3)cc2NC1=O	x	x	x	4	x	x	x	x
COc1ccc(CCNC(=O)c2cc3c(=O)n4ccccc4nc3n(C3CCCCC3)c2=N)cc1	-2	1	-3	2	18	-9	x	x

Screens as filed in PubChem BioAssay.
